# Test results published in the supplement of paper PMC12669032.
# A number with no mark means an inactive call.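 The calls were made as follows: active = AUC reduced over 20% with Padj below 0.05 in at least 2 of 3 replicates; inactive = otherwise.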
# How the values were obtained:
# Test in all cases: growth AUC relative to DMSO control (median of replicates) (fraction); higher = more growth (less inhibition), active = hit call of the paper
# Conditions in all cases: 20 µM; 24 h
# Akkermansia muciniphila = tested on: Akkermansia muciniphila
# In short: (§1)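 Gut bacteria were grown singly in mGAM at 37 °C without oxygen, from OD600 0.05, alongside 20 µM compound in 1% DMSO, and OD600 was read each hour for 24 h. Area under the growth curve was normalised to the median of solvent-only wells per plate, or to row and column medians on the industrial chemical plate. The minimum OD was set to 0 beforehand, and the reported value is the median of three biological replicates grown on separate days.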
# Bacteroides caccae = tested on: Bacteroides caccae
# In short: as §1
# Bacteroides clarus = tested on: Bacteroides clarus
# In short: as §1
# Bacteroides dorei = tested on: Bacteroides dorei
# In short: as §1
# Bacteroides stercoris = tested on: Bacteroides stercoris
# In short: as §1
# [1] = tested on: Bacteroides thetaiotaomicron
# In short: as §1
# Bacteroides uniformis = tested on: Bacteroides uniformis
# In short: as §1
# [2] = tested on: Bifidobacterium longum subsp. longum
# In short: as §1
# Clostridium difficile = tested on: Clostridium difficile
# In short: as §1
# Collinsella aerofaciens = tested on: Collinsella aerofaciens
# In short: as §1
# Coprococcus comes = tested on: Coprococcus comes
# In short: as §1
# Escherichia coli ED1a = tested on: Escherichia coli ED1a
# In short: as §1
# Escherichia coli IAI1 = tested on: Escherichia coli IAI1
# In short: as §1
# Eubacterium rectale = tested on: Eubacterium rectale
# In short: as §1
# [3] = tested on: Fusobacterium nucleatum subsp. animalis
# In short: as §1
# Lactobacillus gasseri = tested on: Lactobacillus gasseri
# In short: as §1
# Lactobacillus paracasei = tested on: Lactobacillus paracasei
# In short: as §1
# Odoribacter splanchnicus = tested on: Odoribacter splanchnicus
# In short: as §1
# [4] = tested on: Parabacteroides distasonis
# In short: as §1
# Parabacteroides merdae = tested on: Parabacteroides merdae
# In short: as §1
Structure (SMILES),growth AUC (Akkermansia muciniphila),growth AUC (Bacteroides caccae),growth AUC (Bacteroides clarus),growth AUC (Bacteroides dorei),growth AUC (Bacteroides stercoris),growth AUC [1],growth AUC (Bacteroides uniformis),growth AUC [2],growth AUC (Clostridium difficile),growth AUC (Collinsella aerofaciens),growth AUC (Coprococcus comes),growth AUC (Escherichia coli ED1a),growth AUC (Escherichia coli IAI1),growth AUC (Eubacterium rectale),growth AUC [3],growth AUC (Lactobacillus gasseri),growth AUC (Lactobacillus paracasei),growth AUC (Odoribacter splanchnicus),growth AUC [4],growth AUC (Parabacteroides merdae)
Oc1cccc2cccnc12,0.981,0.994,1.01,0.993,1.12,0.984,0.988,1.14,0.959,0.963,0.928,0.987,0.982,0.904,1.04,1.08,0.942,1.02,1,0.993
CCCN(CC1CC1)c1c([N+](=O)[O-])cc(C(F)(F)F)cc1[N+](=O)[O-],1.35,0.93,1.03,0.953,1.42,1,1.03,1.03,0.979,0.955,0.995,1.01,1.03,1,1.09,1.11,0.977,0.943,1.03,1.03
Cc1ccc(N(SC(F)(Cl)Cl)S(=O)(=O)N(C)C)cc1,0.918,1,1,1.04,1.02,1.02,1.03,1.03,0.991,0.989,1.02,0.974,0.982,1.03,1,1.07,1,1.02,1.06,1.04
COP(=S)(OC)Oc1ccc(Sc2ccc(OP(=S)(OC)OC)cc2)cc1,0.994,0.986,1.04,0.979,1.08,1.04,0.968,0.94,0.996,0.992,1.03,1.05,1.01,1.01,1.09,1.03,0.973,1.13,1.01,1.05
COP(=S)(OC)SCC(=O)N(c1ccc(Cl)cc1)C(C)C,0.942,0.983,0.965,0.965,1.03,0.929,0.912,1.02,1.01,0.993,1.04,0.988,0.976,0.964,0.985,1.03,1.04,1,0.861,0.924
CCS(=O)(=O)CCSP(=O)(OC)OC,0.829,1.02,0.962,1,0.979,1.01,0.986,1.01,0.975,1.01,0.975,1.01,0.992,0.935,0.969,1.04,1.03,0.97,1.08,0.988
CC(C)(C)C(O)/C(=C/c1ccc(Cl)cc1Cl)n1cncn1 (mixture of isomers),1,0.869,0.947,0.854,1.32,0.88,0.874,1.02,0.964,1.03,0.959,0.983,0.979,0.992,1,0.836,0.997,0.86,0.938,0.907
NCP(=O)(O)O,1.04,1.02,1.03,1.03,1.17,0.982,1.02,1.04,1.06,1.05,1.02,1.02,1.04,1.01,0.965,1.09,1.02,1.02,1.04,1.02
CCCCCCCCCCCCC1=C(OC(C)=O)C(=O)c2ccccc2C1=O,1.04,0.926,0.934,0.969,0.988,0.996,0.987,0.827,0.926,0.0278 (active),0.863,1,0.975,0.889,1.02,0.504 (active),0.894,0.959,0.933,0.878
O=C(OC1CCCCC1)c1ccccc1C(=O)OC1CCCCC1,1,0.967,0.997,0.985,1.09,0.951,0.985,1,0.995,0.943,0.97,1,0.99,0.946,1.01,1.08,1.02,0.991,0.957,1
C/C(=N\NC(=O)Nc1cc(F)cc(F)c1)c1ncccc1C(=O)[O-].[Na+],1.33,1,1.01,0.77,1.05,1.01,0.946,0.987,1,0.965,1.01,0.973,0.995,1.12,1.09,0.796,0.975,1.07,0.875,1.01
O=C(Nc1ccccc1)Nc1cnns1,0.941,0.868,0.921,0.918,1.04,0.941,1.01,1.03,0.936,0.969,0.971,0.91,0.884,1,0.955,0.925,1.09,0.938,0.94,0.955
O=C(O)C1(O)c2ccccc2-c2ccc(Cl)cc21 (stereo not given),0.865,0.979,0.935,1.08,1.04,0.958,0.984,0.936,0.993,1.03,0.972,0.998,0.975,0.947,0.982,1.05,0.997,1.01,0.979,0.987
CS/C(C)=N/OC(=O)N(C)SN(C)C(=O)O/N=C(\C)SC,0.98,1.02,0.943,1.05,1.09,1.03,1.02,1.04,1.01,0.932,0.98,1.02,1.01,1.17,1.04,1.05,0.941,1.04,1.03,1.03
CCOP(=O)(SC(C)CC)N1CCSC1=O (stereo not given),0.9,1.02,0.977,1,1.07,0.992,0.996,1.02,1.02,1.05,1,0.984,0.986,0.862,1.01,0.997,1.01,1.04,1.05,1.01
